# KDM5B inh: Primary screen for KDM5B Histone Demethylases FDH-coupled qHTS | KDM5B demethylase, FDH-coupled NADH fluorescence (FDH is formaldehyde dehydrogenase) | Potency, µM (doses to about 57.7 µM), hits mostly inhibitors | 2.6% of 220,000 active | AID 1347165, 2019; active = well fitted inhibition curve with a large enough effect; also: 0% is about no effect; nearly all actives have a fitted effect of over 70% in size
#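 Here, H3K4me3 peptide (12.5 µM in substrate mix) is demethylated by KDM5BΔAP, 200 nM final, after 10 min compound exposure. Formaldehyde product is coupled through FDH (0.25 U/mL in mix) to NADH fluorescence; 30-min ΔRFU feeds dose-response curves.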
# Numbers without * were called inactive; i = inactive. The sample as a whole holds a higher share of hits than the screen did. Potency is read from the fitted curve at half-maximal effect.
SMILES,KDM5B inh
CCc1noc(-c2cn(C3CCCN(C(=O)c4cc(Cl)ccc4F)C3)nn2)n1 (centres undefined),i
CC(C)C(=O)Nc1ccc2c(c1)nc1n2CCOC1,i
Cc1cn2nc(-c3nc(C4CCCN(C(=O)c5cccs5)C4)no3)cc2c(=O)[nH]1 (centres undefined),i
CN(C)C[C@@H]1CN(c2ccncn2)C[C@H]1NC(=O)C1CC=CCC1 (some centres undefined),i
COCCN1CCCCCC(O)c2cc(C(=O)NC3CCC3)ccc21 (centres undefined),32µM*
Cc1ccc(CNC(=O)c2ccc(-c3ccc(N4CCSCC4)nc3)cc2)o1,i
CCn1nc(C(=O)Nc2cccc(C(=O)Nc3ccncc3)c2)c2ccccc2c1=O,i
Cc1cc(C(=O)Cn2cnc3c2c(=O)n(C)c(=O)n3C)c(C)n1CC1CCCO1 (centres undefined),i
Cc1cc(C)c(NC(=O)CSc2nnc(C)n2C)c(Cl)c1,i
COc1cccc(-c2nc(S(=O)(=O)c3ccc(C)cc3)c(N3CCOCC3)o2)c1,i
O=C(Nc1ccc(-c2ccc(Cl)cc2)cc1)c1ccncc1,i
COc1ccc(NC2CCCN(CC(=O)Nc3ccc(C)cn3)C2)cc1 (centres undefined),16µM*
Cc1cc(C)n2nc(C(=O)N3CCC4(CC3)C(=O)Nc3ccccc34)cc2n1,28µM*
COCCN1CC(C(=O)N(C)Cc2cnn(-c3ccccc3C)c2)CCC1=O (centres undefined),i
Cc1noc2ncnc(Nc3ccc(F)cc3)c12,i
O=C(NCC1CCCO1)c1cc(-c2ccccc2F)cc2c1OCCN2Cc1cccnc1 (centres undefined),20µM*
Cc1cc(CN(C)c2ccc(-c3nc(COc4ccccc4)no3)cn2)on1,35µM*
Cc1ccc(C2=NC3(CCN(C(=O)Cc4ccc(F)cc4)CC3)ON2)cc1,i
Cc1ccc(NC(=O)Cn2ccn3nc(-c4ccc(F)cc4)c(CO)c3c2=O)c(Cl)c1,i
CCCOCC(=O)N1CCCC(c2cc(N3CCCC3)nc(C)n2)C1 (centres undefined),i
O=C(c1cccnc1)N1C[C@@H]2OCC(=O)N(Cc3ccccn3)[C@@H]2C1,i
Cc1nc(-c2ccccc2Cl)sc1C(=O)N[C@@H](C)C(=O)O,i
CCCCn1c(=O)[nH]c(=O)c2c1nc(COC(=O)c1cc(C)cc(C)c1)n2CCC,i
Cc1nc2c(c(NCCc3cnn(-c4ccccc4)c3)n1)CCNCC2,i
O=C(NCCc1ccccn1)c1cc(F)cc(F)c1,i
SMILES,KDM5B inh
COC(=O)c1c(NC(C)=O)c2cc(NC(C)CC(C)(C)O)cnc2n1CCC(C)C (centres undefined),20µM*
CC(=O)Nc1ccc(S(=O)(=O)N[C@H]2CO[C@H]3[C@@H]2OC[C@@H]3n2nnnc2Oc2ccc(-n3cncn3)cc2)cc1,i
O=c1c(C(F)(F)F)cccn1Cc1coc(-c2cccc(F)c2)n1,i
CN1CCN(Cc2ccc(Nc3cnc4ccc(-n5ccnc5)nn34)cc2)CC1,i
Cc1ccc(CNC(=O)c2ccc3oc(=O)n(Cc4ccccc4)c3c2)cc1,i
Fc1ccc(-c2nc(-c3ccc(Br)o3)no2)cc1,i
COc1cccc(NC(=O)N2CCC(c3cc(-c4cccc(C)c4)n[nH]3)CC2)c1,i
COc1cc(OC)cc(C(=O)Nc2cccc(-c3nncn3C)c2)c1,i
Cc1ccc(OCC(=O)N2CCc3ccccc3C2)c(Br)c1,i
Cc1n[nH]c(C)c1CCC(=O)NC1CCCc2c1[nH]c1c(Cl)cccc21 (centres undefined),i
COCCn1c(-n2nc(C)cc2C)nc2c1c(=O)n(Cc1ccc(F)cc1)c(=O)n2C,i
CCCCCn1nc(C(=O)Nc2ccc(F)cc2)c2ccccc2c1=O,i
COc1cc(C(=O)Nc2cccc(-c3nc4ccc(C)cc4o3)c2)cc(OC)c1OC,i
COc1ccc(-c2[nH]nc3ncc(-c4cn[nH]c4)nc23)c(C)c1,32µM*
O=C(/C=C/c1cccs1)c1cc2ccccc2o1,i
Cc1cccc(C(=O)N2CCC(Oc3ncccc3C(N)=O)C2)c1 (centres undefined),i
CC(C)Nc1ncc(C(=O)NC2CC(=O)N(Cc3cccc(F)c3)C2)cn1 (centres undefined),22µM*
O=C(NC1CC1)C(NCc1ccc(F)cc1)c1ccc(F)cc1 (centres undefined),i
N#CC(C(=O)CCC1CCCC1)C(=O)NCc1ccccc1 (centres undefined),i
Cn1cc(CC(=O)N2CCCc3ncc(C(=O)NCc4ccccc4)cc32)c2ccccc21,i
Cc1cc2cc(-c3c(C)noc3C)nc(Nc3ccc(F)cc3)c2o1,32µM*
COc1ccc(OCC2(C)COc3ccc(C(=O)NCc4ccco4)cc3N2)cc1 (centres undefined),18µM*
COc1cc(OC)c(/C=C(\C#N)C(=O)O)cc1Br,i
CN(C)C[C@@H]1CN(c2ccccn2)C[C@H]1NC(=O)c1ccc2c(c1)OCO2,28µM*
Cc1cccc(-c2nocc2CCC(=O)NC2CCN(Cc3ccccc3)CC2)c1,i
SMILES,KDM5B inh
O=C(/C=C/Nc1ccc(Cl)c(C(F)(F)F)c1)c1ccc(Br)cc1,i
COc1ccccc1CN1CCCn2nc(C)c(-c3ccccc3[S+](C)(=O)[O-])c21,i
O=C(c1cc[nH]c(=O)c1)N1C[C@@H](CO)[C@H](c2ccccn2)C1,22µM*
O=C1c2cnc(-c3ccccc3)nc2OCCN1Cc1ccccc1,i
CC(NC(=O)CCc1ncc(-c2ccccc2Cl)o1)c1ccc(S(N)(=O)=O)cc1 (centres undefined),i
CN1CCCN(C(=O)c2cccs2)c2ccccc21,i
CCOc1ccc(C(C)=O)cc1COC(=O)/C(=C\c1ccccc1)NC(C)=O,i
CNC(=O)C1(NC(=O)CNC(=O)CC(C)(C)C)CCCCC1,i
COc1cc(CNC(=O)c2nc3nc(-c4ccccc4)c(Cl)cc3n2C)cc(OC)c1,35µM*
COc1ccc(NC(=O)c2ccnc(-c3nnc4ccc(Nc5ccccc5)nn34)c2)cn1,32µM*
CC(C)NC(=O)c1sc2ncccc2c1-n1cccc1,i
Cc1ccc2c(CN(C)CCOc3ccc(Cl)cc3)cc(=O)oc2c1,i
CC(=O)N1CCC2(CC1)CN(C(=O)c1ccc(N)nc1)Cc1ccccc1O2,i
Cc1ccc(OC(C)C(=O)N2CCN(c3ccccn3)CC2)cc1 (centres undefined),i
O=S1(=O)NCC2(CCCN(Cc3ccccn3)C2)Oc2ncccc21 (centres undefined),i
O=C(NCc1ccccc1)N1CCN(C(=O)N2CC3CC(C2)[C@H]2CCCC(=O)N2C3)CC1 (some centres undefined),i
COc1ccc(C(=O)Oc2ccccc2Cl)cc1,i
O=C(c1ccccc1F)N1CCCC2(CC(c3cccnc3)=NO2)C1 (centres undefined),i
CCCc1ccc(C(=O)COC(=O)CNC(=O)c2ccc(C)cc2)cc1,i
CCOc1cccc(CNC2CC2)c1,i
CN(C)CCN(CC(=O)OC(C)(C)C)C(=O)CCCNC(=O)c1ccccc1,i
CCC1=C(C(=O)OC)C(c2ccccc2C)N2C(CC(=O)NCC3CC3)=CSC2=N1 (centres undefined),32µM*
CCc1ccc(NC(=O)C(C#N)=C2CCCCC2)cc1,i
